Assay outcomes (PubChem)
This is one part of a sample in which hits are shown more often than they occur.
Tgondii IFNg = inhibitors of Toxoplasma gondii growth with IFN-gamma; Toxoplasma gondii growth in IFN-gamma-treated host cells; stronger effect = lower value; activity change, negative = inhibition, % (concentration not given with the values); AID 1259416; 69,000 tested, 3.8% active; in the data active = activity change below about -70%, passing the limit was not always enough;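 note: host cells are HeLa cells infected with Toxoplasma gondii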
* marks the source's active call; other numbers are inactive results; i = inactive.

SMILES | Tgondii IFNg
O=C(/C=C/c1ccccc1)NC(NC(=S)Nc1cccc2cccnc12)C(Cl)(Cl)Cl (stereo not given) | -35.8
C[C@@H](Oc1cc(-c2cnn(C3CCNCC3)c2)cnc1N)c1c(Cl)ccc(F)c1Cl | -77.5*
COc1cccc(CNC(=O)c2cc3c(s2)CCN3C(=O)c2ccc(F)cc2)c1 | -86.9*
CCN1C(=O)CCc2cc(NC(=O)c3ccnn3C)ccc21 | 91.7
CCC(C(=O)N1CCC2(CC1)Nc1ccc(Cl)cc1-n1cccc12)c1ccccc1 (stereo not given) | -127.7*
Cc1cc(C)n2nc(C(=O)N3CCCC4(C3)C(=O)Nc3ccccc34)cc2n1 (stereo not given) | -24.5
Cc1ccc(Nc2nc(C(=O)Nc3ccccc3Cl)nc3ccccc23)cc1 | -57.6
COCc1nn(C(C)C)c2c1CCN(Cc1nccs1)C2 | 0.3
Cc1nc(-c2ccc(F)cc2)nc2c1CCN(C(=O)C(C)C)CC2 | -3.2
COc1ccc(C)cc1NC(=O)N1CCCC2(C1)Nc1cccnc1NC2=NC1CCCC1 (stereo not given) | 31.4
CCNc1ccnc(-c2cccc3[nH]ccc23)n1 | 36.1
CCOc1ccccc1C(=O)N1CCC2(CC1)Nc1ccc(Cl)cc1-n1cccc12 | -103.9*
O=C(c1ccc[nH]1)N1Cc2nccn2CC(CN2CCCC2)C1 (stereo not given) | -5.5
Cc1occc1C(=O)N1CCC2(CC(Nc3ncccc3F)CO2)C1 (stereo not given) | 7.2
Cn1cnc2ccc(NC(=O)c3cccc(NC(=O)CN4CCOCC4)c3)cc21 | 8.6
COc1ccccc1NC(=O)Cn1c(=O)cc(-c2nc(C3CC3)no2)c2ccccc21 | -7.9
C(=C/c1ccc2ccccc2n1)/c1ccc2c(c1)OCO2 | -93.6*
CN(Cc1ccccn1)C(=O)C1=NOC2(CCN(S(=O)(=O)c3cccc(F)c3)C2)C1 (stereo not given) | -80.6*
Cc1ccccc1C(=O)N1CC[C@]2(CCC[C@@H](CN3CCCC3=O)O2)C1 | 4.5
CCN(CC)c1ncnc2c1cnn2CC(=O)NCc1ccc(C)o1 | 41.8
CN(C)CCN1CCOCC2(CCN(C(=O)C3CCOC3)CC2)C1 (stereo not given) | -6.7
CCc1noc(CN(CC)C(=O)c2sc(C(C)C)nc2C)n1 | -34.2
CCn1c(-c2cc(NC(=O)c3cncc(Br)c3)n[nH]2)cc2cc(OC)ccc21 | 37.4
COc1cc(NC(=O)Nc2ccc(-c3nc(-c4ccc(C)cc4)co3)cc2)cc(OC)c1OC | -39.4
O=C(CO)N1CC2CCC(C1)N2C(=O)c1ccco1 | -22.4
SMILES | Tgondii IFNg
Cc1oc(-c2ccccc2)nc1CNS(=O)(=O)c1ccc(F)cc1 | -6.5
Cc1nc(=O)n(CC(=O)NCc2cccc(N3CCCCC3)c2)c(C)c1C | -1.5
C[C@H]1CN([C@@H](C)CO)C(=O)c2cc(C#Cc3ccccc3)cnc2O[C@H]1CN(C)C(=O)c1ccccc1 | -14.2
CN(C)CCN1Cc2ccccc2C2(CCN(C(=O)c3cnc[nH]3)CC2)C1 | 3.0
Cc1cc(C)cc(NS(=O)(=O)c2cc3c4c(c2)CCN4C(=O)CC3)c1 | -79.4*
COc1ccc2c(c1)NC1(CCN(C(=O)Nc3ccc(C)cc3)CC1)c1cccn1-2 | 369.5
CCOc1ccc(C(=O)NCCc2csc(-c3cccc(F)c3)n2)cc1OCC | 54.0
Cc1nn(C)cc1NC(=O)CC1CCN(CCc2ccccc2)CC1 | 3.3
N#Cc1ccc(C#CCOC(=O)Nc2ccc(OC(F)(F)F)cc2)cc1 | 34.4
CSCCNC(=O)Nc1ccc(Cl)cc1 | 33.8
CCc1nnc(NC(=O)c2ccc(S(=O)(=O)NCC(C)C)cc2)s1 | -74.8*
COCCN1CCOCC12CCN(C(=O)c1cnccn1)CC2 | -1.5
COc1ccccc1-c1nc(Cn2nnc(C(=O)Nc3ccccc3F)c2C)c(C)o1 | 70.9
CCS(=O)(=O)N1CCOCC2(CCC(Cn3cccn3)O2)C1 (stereo not given) | 104.4
O=C(c1ccc2[nH]ccc2c1)N1CCC(Cn2cc(-c3cccnc3)nn2)CC1 | -12.5
CCn1cc(SCC(=O)N2CCOC(C(F)(F)F)C2)c2ccccc21 (stereo not given) | 0.8
O=C(c1ccccc1)N1CCC(NC2C=CS(=O)(=O)C2)CC1 (stereo not given) | 3.0
CSc1ccc(C2c3[nH]c4ccccc4c3CCN2C(=O)c2cccc(C)c2)cc1 (stereo not given) | -114.6*
CCOc1ccc(C(=O)NCCc2sc(-c3ccc(OC)cc3)nc2C)cc1 | 77.5
Cc1noc(C)c1C(=O)Oc1ccccc1 | -14.1
Cc1nc(C)c(C(=O)N2CCC(C(=O)N3CCCCCC3)C2)o1 (stereo not given) | -11.0
Fc1ccccc1CNc1nc(-c2nnc(-c3ccccc3)o2)nc2ccccc12 | -75.8*
CCOc1ccc(NC(=O)c2c(O)c3ccccc3n(CC)c2=O)cc1 | 77.3
Cc1noc(C)c1NC(=O)Nc1ccc2c(c1)C(=O)N([C@H](C)CO)C[C@H](C)[C@@H](CN(C)S(=O)(=O)c1cccs1)OCCCC[C@H](C)O2 | 185.4
O=C(c1cccnc1)N1CCOCC2(CCC(CN3CCCC3)O2)C1 (stereo not given) | 1.0
SMILES | Tgondii IFNg
CS(=O)(=O)N1C[C@@H]2N[C@H](C1)[C@@H]2c1ccc(-c2ccccc2)cc1 | -67.0
COc1cccc(C(=O)NCCc2sc(-c3ccccc3)nc2C)c1 | i
C[C@@H]1CN([C@H](C)CO)S(=O)(=O)c2ccc(C#CC(C)(C)O)cc2O[C@H]1CN(C)Cc1ccc(F)cc1 | -115.7*
CCOC(=O)C1CCCN(Cc2cn3cc(F)ccc3n2)C1 (stereo not given) | 31.2
CC(C)CN1CCS(=O)(=O)[C@H]2CCN(S(=O)(=O)Cc3ccccc3)CC[C@@H]21 | 8.9
CCC(CC)C(=O)Nc1cc(Cl)ccc1OC | -3.1
O=C(C1CCOCC1)N1CCC2(CCN(Cc3cccnc3)C2)CC1 | -26.3
Cc1ncsc1CCN(C)c1nc(-c2cccnc2)nc2c1cnn2C | -34.8
CC(C)(C)c1cc2nc(C(F)(F)F)cc(N3CCN(C(=O)c4ccccc4)CC3)n2n1 | -85.8*
CCN1C(=O)CCc2cc(NS(=O)(=O)c3ccc(C4CCCCC4)cc3)ccc21 | -95.1*
CC1CCN(C(=O)c2nc(-c3ccc(Cl)cc3)n3c2CCCCC3)CC1 | 21.8
Cn1ncc2c(NCc3cc(C(C)(C)C)n[nH]3)nc(C(C)(C)C)nc21 | -75.2*
Cc1cc(-n2cnnc2COc2ccccc2Cl)n(C)n1 | 4.1
Cc1ccc2c(Cl)cc(Cl)c(O)c2n1 | -81.5*
c1cc(-c2ccc3[nH]ncc3c2)n2nccc2c1 | -0.9
Cc1ccc(N2CC3(CCN(C(=O)c4ccn[nH]4)C3)CC2=O)cc1 (stereo not given) | 0.4
COc1cc(=O)[nH]c(SCC(=O)Nc2ccc(Cl)cn2)n1 | -20.8
CCNC(=O)N1CCC2(CC1)CCn1c(C3CC3)cnc12 | 0.5
CC(CCNC(=O)C(C)n1c2ccccc2c2cnn(C)c(=O)c21)N1CCCC1 (stereo not given) | 0.0
CCCc1cc2c(cc1NC(=O)c1cc(CC(C)C)[nH]c(=O)n1)OCO2 | -31.7
O=C(COc1ccc(Cl)cc1)ON=C1C2CC3CC(C2)CC1C3 | -19.3
CCc1ccc(-c2cc3c(=O)n(Cc4nc(-c5ccccc5C)oc4C)ccn3n2)cc1 | 62.1
CCc1cc(Cn2nc(CC3CCNCC3)n(CC)c2=O)on1 | 4.6
COc1ccc(-c2ccccc2[C@H]2[C@@H](CO)N(C(=O)NC3CCCCC3)[C@H]2C#N)cc1 | -72.4*
Cc1ccc(C(=O)N2CCC(N3CCCC3)CC2C(=O)O)o1 (stereo not given) | -51.2
O=C(Cc1ccccc1)Nc1cccc(NC(=O)c2ccnnc2)c1 | 5.8
CCOc1ccc(CNCc2cccs2)cc1OCC | 2.8
